Hit rate of the full screen: of about 53,000 compounds, about 900 (1.7%) showed an effect of 50% or more. The sample holds strong results, similar compounds and a random draw of the others, so the mix is not that of the screen.

This test concerns Mycobacterium tuberculosis. Kind of test: Cornell - Phenotypic assay to identify agents that inhibit growth of Mycobacterium tuberculosis. In kind it is functional. The arrangement: scale not given: direction of the effect not stated beside the values. Conditions: 10 mM as filed; unlikely as a test dose.
Take `O=C(CNc1cc(-n2cnnn2)ccc1F)Nc1cc(F)ccc1F`: the “Percent Effect” value was 3.475%.
The figure for `Cc1cnn(CC2CCCCN2Cc2nc(N)c3ccccc3n2)c1` (centres undefined) is 31.76%; for `COc1cccc(OCC(=O)N2CCOc3ccncc32)c1` it is -4.09%; for `Cc1cccc(CN2Cc3ccnn3CC(COCC3CC3)C2)n1.O=C(O)C(F)(F)F` (centres undefined) it is 10.51%.
On to `CCc1cnc(N2CC[C@H]3[C@@H]2CCC(=O)N3c2cccnc2)nc1.O=C(O)C(F)(F)F.O=C(O)C(F)(F)F`, for which the “Percent Effect” value is given as 5.714%.
The figure for `CC(C)c1cc(CN2CCNCC2)no1` is 107.4%; for `CCCN1CCN(Cc2cc3cc(OCC)ccc3[nH]c2=O)CC1` it is 16.06%.
As to `Cc1ccc(-c2nnc(CCC(=O)N3CCCC3c3ccc[nH]3)o2)cc1` (centres undefined), the “Percent Effect” value is on record as 45.95%.
To `OC(CN(Cc1ccccc1)Cc1ccncc1)c1cccs1` (centres undefined) belongs 4.252%.
Take `Cl.O=S(=O)(N1CCCC1)N1CC[C@H](c2ccccc2)[C@H]2NCCCC[C@H]21`: the “Percent Effect” value worked out at -130.5%.
To `CN(Cc1nnc(C2CC2)n1C)C1CCN(Cc2ccncc2)C1` (centres undefined) belongs -21.05%; to `Fc1ccc(C(NCc2nnc(-c3ccco3)o2)C2CCC2)cc1` (centres undefined), 56.57%; to `Cc1ccc(CN2C[C@H](OCC3CCOCC3)[C@H]3COC[C@H]32)o1.O=C(O)C(F)(F)F`, -26.82%.
The figure for `N#Cc1ccc(N2CCC3(CC2)CC(OCc2cccnc2)CO3)cc1.O=C(O)C(F)(F)F` (centres undefined) is 25.8%; for `CC(NC(=O)N1CCN(c2ncccn2)CC1)c1ccc(C#N)cc1` (centres undefined) it is -12.2%; for `COc1cccc(CN2CCCCCC2c2cccs2)c1O` (centres undefined) it is 38.44%.
On to `CCOc1ccc(Br)cc1-c1cc(N)[nH]n1.Cl`, for which the “Percent Effect” value was -17.72%.
To `CCC1CCCN(S(=O)(=O)c2cnc3onc(C)c3c2)C1` (centres undefined) belongs 54.72%.
As to `O=C(c1ccco1)N1CCC(n2nc(-c3ccco3)ccc2=O)CC1`, the “Percent Effect” value is given as 11.6%.
Regarding `CN(CCC(F)(F)F)Cc1nc2ccccc2c(=O)[nH]1`, the “Percent Effect” value was 7.133%.
As to `NC(=O)c1cc2c(nc1Oc1ccccc1CN1CCCCC1)CCC2`, the “Percent Effect” value is recorded as 23.43%.
On to `Cc1cc(C)cc(CN2CCN(C(=O)CCc3n[nH]c(C)n3)CC2=O)c1`, for which the “Percent Effect” value is listed as -36%.
With `Cc1c(Cl)cccc1NC(=O)N1CCN(Cc2ccccn2)CC1`, the “Percent Effect” value is given as 28.2%.
As to `Cn1ncc2c1NC(=O)CC2c1c(F)cccc1Cl` (centres undefined), the “Percent Effect” value is 13.6%.
To `O=C(c1cc(Cn2ccc3ccccc32)[nH]n1)N1CCC[C@H]1CO` belongs 36.89%.
The figure for `Cl.NC1CCc2nc(-c3ccncc3)nc(Nc3cccc(F)c3)c2C1` (centres undefined) is 61.47%; for `Cc1cnc(CN(C)Cc2cccc(OC(F)(F)F)c2)cn1` it is -8.651%; for `Cc1cc(NS(=O)(=O)c2ccccc2F)ccc1-n1cccc1C(=O)O` it is 63.88%.
As to `CC(C)(C)c1n[nH]cc1CNC1CCC(OCC(F)(F)F)CC1.Cl` (centres undefined), the “Percent Effect” value is recorded as -6.883%.
As for `N#Cc1ncn(CCC(=O)Nc2cc(Cl)ccc2Cl)n1`, the “Percent Effect” value is on record as 44.53%.
To `COc1cccc(O[C@H]2CCN(c3nc(C)cc(C)n3)CC[C@@H]2O)c1` belongs 6.067%; to `COCCn1ccc2cc(C(=O)NC3CCOC(C)(C)C3)ccc21` (centres undefined), 51.29%.
The figure for `Cc1ccc(S(=O)(=O)N(C)CC(N)=O)c(Cl)c1` is 18.08%.
Take `O=C(NCc1ccco1)[C@H]1C[C@@H]2CCN(c3ncccn3)C[C@H]2O1.O=C(O)C(F)(F)F`: the “Percent Effect” value is on record as 33.78%.
To `Cc1cc(C(N)=O)ccc1NC(=O)N1CCN(c2cccs2)CC1` belongs 67.2%.
For `c1cc(-c2cscn2)cc(N2CCC(NCCc3cccs3)CC2)c1`, the “Percent Effect” value came to 60.71%.
The figure for `O=C(O)C(F)(F)F.O=C1COC2(CCN(Cc3cccs3)CC2)CN1c1cncnc1` is 13.06%.
The figure for `Cc1ccc(C(=O)CC(SC2CCCCC2)C(=O)O)cc1` (centres undefined) is 44.78%; for `CCC(Nc1ccc(CCN2CCOCC2)cc1)C(N)=O` (centres undefined) it is -19.51%; for `Cc1csc(CN2CCC[C@]3(C[C@H](OCC4CC4)CO3)C2)n1` it is 14.79%.
To `CCOc1cncc(N2CCCC2c2nnc3n2CCCCC3)n1` (centres undefined) belongs 14.34%.
On to `O=c1c2ccccc2nc2n1C(CSc1ccc(Br)cc1)CN2` (centres undefined), for which the “Percent Effect” value came to 19.98%.
The figure for `COc1cc(N2C[C@H]3OCC[C@H]3[C@H](C(=O)N3CCCC3)C2)ncn1` is -33.02%.
On to `Cc1cnc(-c2nc(O)c3c(n2)CN(C(=O)C2CCOC2)CC3)cn1` (centres undefined), for which the “Percent Effect” value is given as 13.55%.
Regarding `COc1cc(F)c(S(=O)(=O)Nc2cnc(O)cc2C)cc1OC`, the “Percent Effect” value is on record as 3.766%.
For the compound `Fc1cccnc1O[C@@H]1CN(Cc2ccccn2)[C@@H]2CCCO[C@@H]21.O=C(O)C(F)(F)F.O=C(O)C(F)(F)F`, the “Percent Effect” value came out at 2.355%.
`CCC(CC)CN1CCN(CC(=O)Nc2ccc3nsnc3c2)CC1`: the “Percent Effect” value came out at 23.66%.
The figure for `COCc1nnc(C(=O)N2CCC(N3CCCCC3)CC2)o1` is -29.51%; for `O=c1[nH]c2c(-c3ccccn3)nsc2c(=O)n1CC1CCCO1` (centres undefined) it is -0.9245%.
In the case of `Cc1cc(NC2CCCN(Cc3ccc(F)cc3)C2)n2nc(C)cc2n1` (centres undefined), the “Percent Effect” value turned out to be 55.74%.
The figure for `Cc1ncc(CNC(=O)Cc2ccsc2)c(C2CCCN2C)n1` (centres undefined) is 11.73%; for `CCOc1ccccc1C(=O)NCCc1ccoc1` it is 23.58%; for `O=C(NCCn1cnnc1C1CC1)c1c(O)cc(F)cc1F` it is -13.58%.
The figure for `CC(C)NC(=O)Nc1nc2c(s1)CN(C(=O)NCc1cccs1)CC2` is 53.32%.
To `COCc1noc(-c2ccc(N(C)Cc3ncccc3C)nc2)n1` belongs 3.239%; to `Cc1nc(NCC2CCOCC2)cc(C2CCN2S(C)(=O)=O)n1` (centres undefined), 10.58%; to `O=C(Nc1ccccc1OC1CCOC1)c1cc[nH]n1` (centres undefined), -18.84%.
Consider `Cc1cc(C)n(CC2CN(CCC(=O)NC3CCCCC3)CCO2)n1` (centres undefined), for which the “Percent Effect” value was determined as -4.136%.
The figure for `COc1cccc(CNc2ccc(F)c(Cl)c2)c1O` is 58.04%; for `CCC(=O)N1CCC(c2nc(N3CCCCC3)ncc2S(C)(=O)=O)CC1` it is 49.28%; for `CC(C)CNC(=O)c1cc2c(s1)CCN2S(C)(=O)=O` it is -19.48%.
The figure for `CC(C)c1nnc(CN(C)Cc2ccccc2-c2ccccc2)o1` is 60.67%; for `COc1cc(C(=O)Nc2c(C)noc2C)ccc1C` it is 19.94%; for `c1ccc(-c2nc(CNCCn3cccn3)cs2)cc1` it is 46.8%.

For the origin of these results see ChEMBL document CHEMBL3988442, “University of Dundee, Small-Polar-MMV Screening Library” (2021).
